Screens: PubChem, several laboratories
SENP7 block – blocks the human protease SENP7; Q9BQF6; recombinant SENP7, Z-RLRGG-aminoluciferin luminescence, 40 min; inhibition, % at 5 µM; actives 1.5% (n = 330,000); AID 434973;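 active = inhibition above about 50% at the single test dose, limit read from the data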;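 note: plate controls were DMSO with enzyme for no effect and no enzyme buffer wells for full effect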
SENP6 block – SENP6 protease inhibition; Recombinant SENP6 catalytic domain, aminoluciferin luminescence; inhibition, % at 10 µM; actives 1.8% (n = 330,000); AID 2599;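 active = inhibition above about 50% at the single tested dose, limit read from the data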;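 note: plate controls were DMSO wells with enzyme for no effect and DMSO wells lacking enzyme for full effect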
Target sequence (Q9GZR1 628-1112 limits assumed): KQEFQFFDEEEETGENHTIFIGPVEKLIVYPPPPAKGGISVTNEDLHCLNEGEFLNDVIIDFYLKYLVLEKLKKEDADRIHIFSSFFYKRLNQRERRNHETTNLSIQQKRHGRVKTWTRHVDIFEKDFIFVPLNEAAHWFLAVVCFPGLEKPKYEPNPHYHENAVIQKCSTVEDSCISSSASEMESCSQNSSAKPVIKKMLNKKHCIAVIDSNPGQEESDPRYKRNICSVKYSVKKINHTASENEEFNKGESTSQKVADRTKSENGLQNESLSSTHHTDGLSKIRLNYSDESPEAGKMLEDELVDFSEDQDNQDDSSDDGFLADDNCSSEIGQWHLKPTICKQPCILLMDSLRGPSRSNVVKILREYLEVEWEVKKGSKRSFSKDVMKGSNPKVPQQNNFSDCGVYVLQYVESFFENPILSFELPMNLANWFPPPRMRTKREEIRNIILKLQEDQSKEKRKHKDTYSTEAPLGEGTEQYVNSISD
AHR activator – activators of human aryl hydrocarbon receptor; P35869; AHR-responsive luciferase reporter cells, luminescence; activation, % at 5 µM; actives 2.5% (n = 320,000); in the data active = activation above about 47%;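 note: 0% = vehicle wells and 100% = reference agonist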
EBI2 antag – blocks human EBI2 receptor beta-arrestin signaling; inhibition, % at 5 µM; EBI2 beta-arrestin recruitment, luminescence, 7a,25-OHC stimulated; actives 0.81% (n = 360,000); in the data active = inhibition above about 38%;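 note: enzyme fragment complementation signal reports receptor beta-arrestin coupling in cells; 0% = agonist plus DMSO wells and 100% = wells without agonist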
SENP8 block-1 – SENP8 protease inhibition; Q96LD8; purified SENP8, Z-RLRGG-aminoluciferin cleavage, luminescence; inhibition, % at 10 µM; actives 1.2% (n = 330,000); in the data active = inhibition above about 50%
Target sequence (Q96LD8 whole entry, looked up): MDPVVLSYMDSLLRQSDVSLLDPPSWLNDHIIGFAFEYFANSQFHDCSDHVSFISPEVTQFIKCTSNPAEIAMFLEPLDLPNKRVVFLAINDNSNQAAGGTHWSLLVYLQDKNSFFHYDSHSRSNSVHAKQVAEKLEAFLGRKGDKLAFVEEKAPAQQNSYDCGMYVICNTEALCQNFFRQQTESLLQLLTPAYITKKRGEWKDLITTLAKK
SENP8 block-2 – SENP8 (human) protease inhibition. actives 0.64% (n = 360,000). inhibition, % at 20 µM. recombinant SENP8, Nedd8 substrate fluorescence. Q96LD8; in the data active = inhibition mostly above about 40%, no sharp cut-off; inactive = mostly below about 27%
Starred values were filed as active, the others as inactive; i = inactive; . = no result given. Most compounds without a hit are left out; they make up all but 5% or so of the library.

SMILES | SENP7 block | SENP6 block | AHR activator | EBI2 antag | SENP8 block-1 | SENP8 block-2
COc1ccc(-c2c(C)nn3c(N4CCN(Cc5ccccc5)CC4)cc(C)nc23)cc1OC | 4.4 | -21.7 | 1.6 | -7.1 | 4.7 | -19.1
CCOC(=O)C1=CCN(S(=O)(=O)c2ccccc2C)C1c1cccc(C)c1 (stereo unspecified) | . | . | . | 31.4 | . | 3.4
C[n+]1ccccc1/C=C/c1cc(Br)ccc1O | -2.6 | -7.1 | 59.9* | -8.8 | 3.2 | -7.1
c1ccc(-c2cc(-c3nc4ccccc4[nH]3)c3ccccc3n2)cc1 | 0.5 | -27.7 | 52.0* | 1.8 | -10.6 | -384.4
CC(=O)Nc1ccc(NC(=O)C2CC(=O)N(C(C)C)C2)cc1 (stereo unspecified) | -2.9 | 5.3 | 0.9 | -6.7 | 2.4 | 25.1
O=C(Nc1nc2ccccc2[nH]1)c1ccccc1[N+](=O)[O-] | 2.3 | -9.5 | 19.5 | -3.6 | 2.7 | 12.3
Clc1ccccc1OCCCCn1ccnc1 | -5.3 | -16.3 | 73.9* | 10.1 | -12.0 | 13.7
Cc1ccc(S(=O)(=O)Nc2ccc(-n3c(C)nc4ccccc4c3=O)cc2)cc1 | -4.5 | 2.4 | 2.2 | -3.7 | 12.6 | -1.0
CCOc1ccc(/C=C2\SC(N3CCc4ccccc4C3)=NC2=O)cc1 | 0.2 | -5.3 | -0.8 | 65.1* | -4.1 | -30.3
COc1ccc(Cc2nnc(-c3cccc(C)c3)o2)cc1OC | 1.7 | -13.0 | 49.4* | -1.0 | 1.1 | 2.7
Cc1cc(N2CCN(C)CC2)ccc1NC(=O)c1cccc(S(=O)(=O)N2CCc3ccccc3C2)c1 | 4.6 | -11.4 | 3.5 | 1.8 | 5.3 | 23.9
CC1(C)Cc2c(C#N)c(SCCC#N)nc(N3CCOCC3)c2CO1 | 2.2 | 6.4 | . | 9.9 | -9.4 | -5.8
O=C(N/N=C/c1ccc2ccccc2c1)c1ccc(COc2ccc3c(c2)CCC3)o1 | -0.9 | 5.8 | 47.2* | 6.0 | 0.9 | -1.6
CCCCS/C(N)=N/N=C/c1cc(C)ccc1O | -6.5 | -20.2 | 4.3 | -10.4 | -9.4 | 10.8
CCCc1cc(-c2nc(N)ncc2-c2ccc3c(c2)OCCCO3)c(O)cc1OC | 2.6 | -14.4 | 8.2 | 77.9* | 3.1 | 8.8
CCOc1ccc2oc(C(=O)NNC(=O)c3ccccc3O)c(C)c2c1 | 2.7 | -16.7 | 12.0 | 0.8 | -18.7 | -86.3
O=C(N/N=C/c1ccc(Br)cc1)c1ccccc1-n1cccc1 | -9.7 | -8.8 | 71.1* | 10.1 | -15.1 | 22.0
COC1=CC(=O)c2nc(Cl)ccc2C1=O | . | . | . | -33.4 | . | 87.8*
NC(=O)c1ccsc1NC(=O)COC(=O)CCc1ccccc1 | . | . | . | -5.6 | . | -2.3
O=C(Nc1nccs1)c1ccc(-c2ccccc2[N+](=O)[O-])o1 | 24.6 | 38.5 | 67.6* | 6.3 | -10.5 | -21.4
NC(=O)c1c(NC(=O)c2ccc(F)cc2Cl)sc2c1CCC2 | -8.7 | 23.4 | 56.5* | -2.1 | 5.1 | -12.0
CCCCn1c(NC(=O)c2ccccc2)nc2ccccc21 | -1.0 | -15.4 | 73.2* | -5.0 | -6.2 | -39.1
CC(=O)Oc1ccc2nc(/C=C/c3ccc(C=O)cc3)oc(=O)c2c1 | -5.8 | -5.1 | 2.4 | -12.5 | -5.3 | -127.3
C=CCN(Cc1cccs1)C(=O)CN1CCN(S(=O)(=O)c2ccc3c(c2)OCCCO3)CC1 | 2.7 | 2.0 | 3.2 | 8.1 | 8.9 | 10.7
NC1=C(Cl)C(=O)c2ccc(S(N)(=O)=O)cc2C1=O | . | . | . | -24.4 | . | 96.1*
SMILES | SENP7 block | SENP6 block | AHR activator | EBI2 antag | SENP8 block-1 | SENP8 block-2
Cc1ccc(C(=O)c2oc3nc(C)cc(C)c3c2N)cc1 | 0.7 | -4.5 | 94.9* | -0.3 | -3.6 | -252.3
O=C(CCS(=O)(=O)c1ccccc1)Nc1nc(-c2ccccn2)cs1 | -6.0 | -10.5 | 54.0* | -26.0 | -12.4 | 16.9
COc1ccccc1NC(=O)Nc1nc(CC(=O)Nc2ccc(F)c(F)c2)cs1 | 7.3 | -8.8 | 51.7* | 5.7 | -3.7 | 5.3
CN(C)CCOC(=O)/C(=C/c1cn(C)c2ccccc12)NC(=O)c1ccccc1 | 7.0 | 2.7 | 63.0* | -1.9 | 2.3 | -17.5
Cc1c(Br)c(C(F)(F)F)nn1CC(=O)NCc1ccccc1 | -4.9 | -2.7 | -0.5 | 7.6 | 2.5 | 9.3
O=C(N/C(=C/C=C/c1ccccc1)C(=O)N1CCOCC1)c1ccccc1Cl | 6.3 | -3.7 | 67.3* | 2.2 | -10.1 | 5.1
O=C(N/N=C/c1ccccn1)c1ccco1 | -5.2 | -13.3 | 3.5 | 0.2 | -3.5 | 28.5
O=C(Nc1ccccc1Cl)c1cc(C2CCCCN2S(=O)(=O)c2ccc(F)cc2F)on1 (stereo unspecified) | . | . | . | 1.0 | . | 14.1
O=C(Nc1nc2ccc([N+](=O)[O-])cc2s1)c1ccco1 | 40.3 | 82.6* | -1.2 | . | 74.7* | .
N=c1c2c3c(sc2ncn1Cc1ccccc1)CCCC3 | 2.0 | -28.1 | 6.8 | -4.6 | -3.3 | 12.4
COc1ccc(-c2csc(NC(=O)CSc3n[nH]c(N)n3)n2)cc1 | 4.1 | -5.2 | 49.3* | 0.7 | 1.4 | 8.9
O=c1c2ccccc2nc2n1CCC2 | -6.6 | 0.4 | 2.5 | -2.6 | -3.9 | 8.3
Oc1cc2c(cc1O)C1c3ccc(O)c(O)c3OCC1(O)C2 (stereo unspecified) | 9.7 | 4.5 | -0.6 | -17.9 | 2.0 | 69.2*
CCOc1ccc2c(C)nc(NC3=NC(C)(C)C=C(C)N3)nc2c1 | 6.9 | 4.9 | 63.8* | 2.3 | -1.9 | -248.5
O=C(Nc1ccc2c(c1)OCO2)C(c1ccccc1)N1CCCCC1 (stereo unspecified) | 2.4 | 11.4 | 59.5* | 7.8 | 4.5 | 23.3
CCN(CC1CCCO1)C(=O)c1cc(COc2ccccc2SC)on1 (stereo unspecified) | 14.2 | -4.8 | -0.3 | 6.6 | 1.5 | -0.2
CNC(=O)C[C@H]1C(=O)N(c2ccccc2)C[C@@H]1CSC | . | . | . | -9.1 | . | 7.2
COc1cc2sc3ccc(-c4ccc(CN5CCOCC5)cc4)cc3c(=O)c2cc1OC | 11.2 | 10.6 | 51.5* | -19.7 | 5.8 | -498.4
CC(=O)Nc1ccc(-c2ccnc3c2CC(C)(C(=O)Nc2cccc(OC(F)(F)F)c2)O3)cc1 (stereo unspecified) | . | . | . | -1.8 | . | -10.4
COc1cccc(C(NC(C)=O)c2nc(-c3ccc(F)c(Cl)c3)cs2)c1 (stereo unspecified) | . | . | . | 8.3 | . | 12.3
CSc1nsc(N/N=C/c2ccccc2)c1C#N | 1.6 | -0.8 | 60.0* | -5.6 | -9.8 | -70.2
Cc1nn(C(C)C(=O)N2CCc3ccccc32)c(C)c1[N+](=O)[O-] (stereo unspecified) | 2.3 | -15.9 | 63.0* | -4.8 | -0.3 | 12.4
CCOc1nc(N=C(N)N)nc2c(C)cccc12 | 2.0 | 6.5 | 48.7* | 12.6 | -0.1 | i
CC(C)(C)C(c1nc2ccccc2[nH]1)n1c(-c2cccc(S(C)(=O)=O)c2)nc2ccccc21 (stereo unspecified) | . | . | . | 13.5 | . | -440.1
